Assay results from PubChem BioAssay AID1379 (National Center for Advancing Translational Sciences (NCATS), 2008).
Hit rate of the full screen: of about 200,000 compounds, about 560 (0.28%) were called active. What follows is part of a selection rich in actives, with near analogues and random picks from the rest. A number with no mark means an inactive call. The call rests on the fitted dose curve; in most records, active means well fitted inhibition curve with a large enough effect; inconclusive means small, poorly fitted or top-dose-only effect; inactive means flat fitted curve, though single readings scatter.

target: Luciferin 4-monooxygenase (Photuris pensylvanica) (UniProt Q27757); test: Counterscreen for Luciferase (Kinase-Glo TM) Inhibition; settings: ATP luminescence, 8 min; series mostly up to 38.3 µM; activity change, negative = inhibition: at the top concentration; further: nearly all actives have a fitted effect of over 60% in size
Method: NCGC Assay Overview: NIH Molecular Libraries Screening Centers Network [MLSCN] NIH Chemical Genomics Center [NCGC] MLSCN Grant: None Luciferase (Kinase-Glo, Promega Corporation) was assayed for its ability to generate light using ATP and luciferin as substrates. The ATP concentration in the assay (10 uM) was within the linear range of enzyme activity for the assay conditions used.
NCGC Assay Protocol Summary: Four uL of substrate mix (final concentration, 50 mM imidazole pH 7.2, 50 mM KCl, 7 mM MgCl2, 10 uM ATP, 0.01% Tween 20, 0.05% BSA) was dispensed into white 1536 well plates. Twenty-three nL of compound was delivered by a pin tool and 2 uL of luciferase detection mix (Kinase-Glo, Promega)) was added. Following 8-minute incubation at ambient temperature, luminescence was measured by a ViewLux (Perkin Elmer) at 5 seconds exposure/plate.
On the % scale 0 is the no-effect control and ±100 the full control effect; potency means the concentration at half of the fitted maximal effect.

Compound | activity change, negative = inhibition | Potency
COc1ccc(-c2csc(Nc3ccccn3)n2)cc1 | -10.1% | –
CCOC(=O)C(C)Sc1nc2ccccc2c(=O)n1CC1CCCCC1 (configuration not stated) | inactive | –
Cc1ccc(-c2nc3ccccc3[nH]2)cc1NC(=O)c1sc2ccccc2c1Cl | -4.49% | –
c1c2c(cc3sc(N4CCCCC4)nc13)OCCO2 | – | 12.6 µM (active)
C=CCSc1nc2ccccc2[nH]1 | -7.25% | –
Nc1ncc(-c2cc3ccccc3oc2=O)s1 | – | 11.2 µM (active)
CCN(CC)c1ccc(C(=O)N/N=C/c2ccc(N3CCOCC3)cc2)cc1 | 0.996% | –
C=CCn1c(C)cc(C2=NNC(=NCC)SC2)c1C | – | 7.94 µM (active)
Cc1ccc(-c2cn3cc(C)ccc3n2)cc1 | – | 11.2 µM (active)
COc1ccc(C(=O)Nc2ccccc2C(=O)N/N=C/c2ccc(O)c(OC)c2)cc1 | – | 1 µM (active)
Brc1ccc2nc(N3CCCC3)sc2c1 | -10.5% | –
Cc1ccc(CC2(O)CCN(CCOc3ccc(O)cc3)CC2)cc1 | -0.52% [at 39.9 µM] | –
COC(=O)CC1c2ccccc2C(Cc2ccc(OC)cc2)=C(C)N1C(=O)OC (configuration not stated) | -5.96% [at 7.66 µM] | –
COc1ccc(C2=NOC3(CC(=O)N(c4ccc(C)cc4)C3=O)C2)cc1 (configuration not stated) | -2.28% | –
CCOc1cc(NC(=O)c2ccccn2)c(OCC)cc1NC(=O)c1ccc(OC)cc1 | -0.562% | –
OCCNc1nc2ccccc2[nH]1 | -0.325% | –
COc1ccc2nc(Nc3nc4cc5c(cc4s3)OCCO5)sc2c1 | 1.58% | –
COC(C)C(C(=O)OCC1=CCN2CC[C@H](O)[C@@H]12)C(C)C (some centres not stated) | 0.48% | –
Cc1ccc(C(=O)CNc2ccc(F)cc2)cc1 | 0.448% | –
CCc1ccc(/C=C2\SC(N3CCOCC3)=NC2=O)cc1 | 0.0153% | –
Cc1ccc(N2CCN(C3=NC(=O)/C(=C\c4cccs4)S3)CC2)cc1 | 6.68% | –

Compound | activity change, negative = inhibition | Potency
N/C(=N\OC(=O)Cc1ccc([N+](=O)[O-])cc1)c1ccccn1 | -13.1% | –
C=CC1=C2C=C(C3CC3)N(C(CO)CO)C=C2C(=O)C(C)(OC(=O)c2ccco2)C1=O (configuration not stated) | -0.389% [at 7.66 µM] | –
COc1cccc(CC(=O)N2CCc3nc(COc4ccccc4)c4c(c3C2)CO[C@@H](C)C4)c1 | -3.82% [at 7.66 µM] | –
COc1ccc(-c2nc3c(c4c2C[C@H](c2ccccc2)OC4)CN(C(=O)c2cccnc2)CC3)c(C)c1 | -3.92% [at 7.66 µM] | –
COC(=O)C1=C(C(=O)OC)[C@@H]2N(C)c3ccccc3[C@@]23C[C@@H](C(=O)OC)N(S(=O)(=O)c2cccs2)C3=N1 | -6.85% [at 7.66 µM] | –
COCCN1C(=O)N[C@@H](CCc2ccccc2)[C@H](C(C)=O)[C@H]1C | -8.66% [at 7.66 µM] | –
Cc1cc2oc(=O)cc(-c3ccccc3)c2c(C)c1/C=C/c1ccc(F)cc1 | 1.11% [at 39.9 µM] | –
C=CC(C1=CC(=O)C=CC1=O)c1ccc(O)cc1 (configuration not stated) | 0.217% | –
C=CC1=C2C=C(C3CC3)N(CC(C)C)C=C2C(=O)C(C)(OC(=O)c2ccco2)C1=O (configuration not stated) | -1.36% [at 7.66 µM] | –
COc1cc(SC)ccc1C(=O)Nc1nc(C)cs1 | – | 11.2 µM (active)
C/C=C(\C)C(=O)OC1C(OC(=O)C2(C)OC2C)c2cc3ccc(=O)oc3cc2OC1(C)C (configuration not stated) | 0.763% | –
COc1cc(NC(=O)c2ccc3c(c2)OCO3)ccc1NC(=O)c1cccs1 | -5.78% | –
COC(=O)CCCC1=CC2=C(c3ccccc3)C(=O)C(C)(OC(=O)C3CCCC3)C(=O)C2=CN1c1ccc(OC)cc1 (configuration not stated) | -10.4% [at 7.66 µM] | –
Cn1c(=O)n(C)c2cc(C(=O)Nc3ccc4c(c3)OCO4)ccc21 | 0.19% | –
CCOC(=O)C1=C(C)c2ccccc2OC1C(=O)OCC (configuration not stated) | 2.5% [at 39.9 µM] | –
O=C(OCc1ccc([N+](=O)[O-])cc1)c1ccccn1 | 1.98% | –
COc1ccc(-c2noc(-c3ccc(C)cc3)n2)cc1 | -1.12% | –
Cc1cc2oc(=O)cc(-c3ccccc3)c2c(C)c1-c1ccc(OC(F)(F)F)cc1 | 2.9% [at 39.9 µM] | –
CC(=C/c1ccccc1)/C=N/NC(=O)c1cc(C)oc1C | -23.6% | –
CCCCCCCC/C=C\CCCCCCCC(=O)NCC(=O)O | -1.33% | –
COCOc1cc(OC)ccc1C(=O)/C=C/c1ccc([N+](=O)[O-])cc1 | -1.04% | –

Compound | activity change, negative = inhibition | Potency
COc1ccc(C2=Nc3cc(C)ccc3OC2)cc1 | – | 8.91 µM (active)
COc1ccc(-c2nc(-c3ccccc3)oc2Nc2ccc3ccccc3c2)cc1 | 0.504% | –
COc1ccc(C(=O)/C=C/Nc2ccccn2)cc1 | – | 11.2 µM (active)
COC(=O)c1ccc(NCC(=O)N2CCCCCC2)cc1 | 0.973% | –
COC/C=C/C1=CC2=CC(=O)C(C)(OC(=O)CCC(=O)OC)C(=O)C2=CO1 (configuration not stated) | -2.02% | –
CCCCC[C@H](O)/C=C/[C@@H]1[C@@H](CC(=O)CCC(=O)O)[C@@H](O)C[C@H]1O | 0.788% | –
COc1cccc(/C=N/Nc2cc(C)nc(-c3ccccc3O)n2)c1O | -0.876% | –
C[C@H]1Cc2c(-c3ccccc3)nc3c(c2CO1)CN(C(=O)C1CC1)CC3 | -7.42% [at 7.66 µM] | –
COc1ccc(-c2nc3c(c4c2C[C@H](c2ccccc2)OC4)CN(C(=O)C2CC2)CC3)c(C)c1 | -7.98% [at 7.66 µM] | –
Cc1ccsc1/C=C1\SC(N2CCOCC2)=NC1=O | – | 12.6 µM (active)
CCOC(=O)C1=NO[C@@]2(C=C(Br)C(=O)[C@H]3O[C@H]32)C1 | 1.87% | –
COc1ccc(Br)cc1C(=O)NC(=S)Nc1cc(-c2nc3ccccc3[nH]2)ccc1C | -2.2% | –
COc1cccc(/C=N/NC(=O)c2[nH]nc3c2CCc2ccccc2-3)c1O | -1.04% | –
Cc1cc(C(=O)N/N=C/c2ccc(N3CCOCC3)cc2)c(C)o1 | – | 11.2 µM (active)
COc1cccc([C@@H]2Oc3ccc(Br)cc3C(=O)[C@H]2OC(=O)NCc2ccc3c(c2)OCO3)c1 | 0.893% | –
COC(=O)CCCC1=CC2=CC(=O)C(C)(OC(=O)c3cccs3)C(=O)C2=CN1c1cccc(C#N)c1 (configuration not stated) | 0.0108% [at 7.66 µM] | –
COc1cc(OC)c2c(-c3cccc(-c4cccc(N)c4)c3)cc(=O)oc2c1 | -2.14% [at 39.9 µM] | –
COC(=O)N1C(/C=C/C=C/c2ccc(OC)cc2)=Cc2ccccc2C1CC(C)=O (configuration not stated) | -3.85% [at 7.66 µM] | –
COc1ccccc1N=Cc1c(O)c2ccccc2oc1=O | – | 14.1 µM (active)
CCCCC/C=C\C[C@H](O)/C=C/C=C/C=C/[C@@H](O)CCCC(=O)O | -1.4% | –
